The structures appear in SMILES notation. The panel holds about 79,000 compounds, 15% with a hit somewhere; the sample as a whole holds those more often. Unmarked numbers belong to inactive results. Activity calls are given as the source filed them. Rule as the data show it: active = growth inhibition above about 70%; inactive = the rest.

Assay [1] in a line: NCI Yeast Anticancer Drug Screen. Data for the rad50 strain (AID 155).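 Also: 0% = growth of vehicle-only cultures of the same strain.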 The conditions noted are these: S. cerevisiae rad50 strain growth inhibition; at 50.0 µM; hits give high values. The method, boiled down:
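Growth of the mutant yeast was measured after compound exposure and referenced to vehicle-treated cultures.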

Assay [2] can be described thus: NCI Yeast Anticancer Drug Screen. Data for the mec2-1 strain (AID 157). The following applies: S. cerevisiae mec2-1 strain, at 50.0 µM, hits give high values. An outline of the steps:
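Cells of the genetically defined mec2-1 yeast strain are incubated with test compound. Inhibition of growth is calculated against vehicle-treated controls.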

The nature of assay [3]: NCI Yeast Anticancer Drug Screen. Data for the sgs1 mgt1 strain (AID 161).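 Also: 0% = growth of cultures given vehicle only.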 The following applies: S. cerevisiae sgs1 mgt1 strain, at 50.0 µM, hits give high values. The method, boiled down:
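Inhibition of yeast growth, normalised to vehicle-treated controls, is reported for a strain bearing genetic alterations in DNA damage repair.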

A short description of assay [4]: NCI Yeast Anticancer Drug Screen. Data for the cln2 rad14 strain (AID 165).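 Also: 0% = growth equal to vehicle treated cultures.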 The conditions noted are these: S. cerevisiae cln2 rad14 strain, at 50.0 µM, hits give high values. The method, boiled down: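 The screen exposed genetically defined yeast (cln2 rad14) to test compounds and scored growth inhibition relative to vehicle-treated controls.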
Assay [5] is described as follows: NCI Yeast Anticancer Drug Screen. Data for the bub3 strain (AID 167). The conditions noted are these: S. cerevisiae bub3 mutant strain, at 50.0 µM, hits give high values. An outline of the steps: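 Whole-cell yeast assay. The mutant strain was incubated with compounds, and growth inhibition was determined by comparison with vehicle-treated cells.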
Assay [6] in a line: NCI Yeast Anticancer Drug Screen. Data for the mlh1 rad18 strain (AID 175). The conditions noted are these: S. cerevisiae mlh1 rad18 strain growth inhibition; at 50.0 µM; hits give high values. The method, boiled down: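 Compound-treated yeast growth, normalised to vehicle controls. Strain bears defined DNA repair mutations.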

Consider `CCOC(=O)C(C=C(C)C)(CC)C(=O)OCC`, for which the growth inhibition in assay [1] was 2.5%; in assay [2], -17%; in assay [3], -5.7%; in assay [4], -4.55%; in assay [5], -17.1%; in assay [6], -21.9%.

As to `O=C(Cl)N(C1CCCCC1)C1CCCCC1`, the growth inhibition in assay [1] was -19%; in assay [2] it was -8.8%; in assay [3], -1.5%; in assay [4], -10.9%; in assay [5], 2.35%; in assay [6], -12.9%.

For `CC(=O)CC1=CC(C(C)(C)C)=CC(=O)C1=O`, the growth inhibition was 43.1% in assay [1]; 26.1% in assay [2]; 30.1% in assay [3]; 49% in assay [4]; 8.6% in assay [5]; 49.5% in assay [6].

With `NC(=O)N/N=C1\CCc2ccccc2C1`, the growth inhibition is 12.8% in assay [1]; -12.3% in assay [2]; -25.8% in assay [3]; 22.4% in assay [4]; -42.3% in assay [5]; -2.8% in assay [6].

For the compound `Cc1ccccc1NC=O`, the growth inhibition is -26% in assay [1]; -19.2% in assay [2]; -44.5% in assay [3]; 5.9% in assay [4]; -36.5% in assay [5]; -13% in assay [6].

For the compound `C=C(C)C(O)C(O)c1c(OC)ccc2ccc(=O)oc12` (stereo unspecified), the growth inhibition in assay [1] is -3.65%; in assay [2] it was -4.25%; in assay [3] it was -50.7%; in assay [4] it was 14.1%; in assay [5], -5.55%; in assay [6], -4.4%.

Turning to `Cc1cc(N=Cc2cccs2)cc(Cl)c1O`, the growth inhibition was 21.7% in assay [1]; 14.4% in assay [2]; 5.05% in assay [3]; 12.2% in assay [4]; 41.8% in assay [5]; 24.8% in assay [6].

Consider `O=C1c2ccccc2CC12CCC1(CC2)OCCO1`, for which the growth inhibition was -14% in assay [1]; -1% in assay [2]; 3.55% in assay [3]; 26.6% in assay [4]; -12.5% in assay [5]; -23.6% in assay [6].

For `COc1ccc(C(NCCn2cnc3c2c(=O)n(C)c(=O)n3C)c2ccccc2)cc1` (stereo unspecified), the growth inhibition in assay [1] is 19.4%; in assay [2], 4.05%; in assay [3] it was 11.2%; in assay [4], -33.6%; in assay [5], -4.5%; in assay [6], 18.8%.

`OC12C=CC(CCCC1)O2` (stereo unspecified): the growth inhibition is 0.35% in assay [1]; -6.65% in assay [2]; -7.4% in assay [3]; 3.2% in assay [4]; 10.3% in assay [5]; 4.9% in assay [6].

In the case of `CCNS(=O)(=O)c1ccc2c(c1)nc(C)n2CC`, the growth inhibition in assay [1] is 16.4%; in assay [2] it was -27.6%; in assay [3], -3.5%; in assay [4] it was 13.1%; in assay [5], 23.6%; in assay [6], 11.5%.

In the case of `CC(C)=CCNC(N)=O`, the growth inhibition is 4.95% in assay [1]; -3.8% in assay [2]; -10.5% in assay [3]; 11% in assay [4]; 7.4% in assay [5]; 2.15% in assay [6].

Consider `CCCCCCCCCCCCCCOc1ccc2ccccc2c1`, for which the growth inhibition in assay [1] is 21.5%; in assay [2] it was 6.7%; in assay [3], 6.5%; in assay [4], -10.4%; in assay [5], -6.05%; in assay [6], -4%.

As to `COc1ccc2cc(C(=O)CCC(=O)O)ccc2c1`, the growth inhibition in assay [1] was 2.7%; in assay [2], -35%; in assay [3] it was -16.4%; in assay [4], -21.3%; in assay [5] it was -38.5%; in assay [6], 0.25%.

On to `CCOC(=O)C(C)(C(C)=O)c1nc(=S)[nH]c(=S)[nH]1` (stereo unspecified), for which the growth inhibition in assay [1] was 4.2%; in assay [2], 7.55%; in assay [3], 2.1%; in assay [4], -19.8%; in assay [5] it was 7.25%; in assay [6], -5.1%.

Turning to `CCc1cc(O)cc(C)c1Cl`, the growth inhibition in assay [1] was 55.1%; in assay [2] it was 29.6%; in assay [3] it was 46.1%; in assay [4] it was 46.4%; in assay [5], 44.3%; in assay [6] it was 26.1%.

Regarding `O=c1[nH]c2ccc(Cl)cc2[nH]c1=O`, the growth inhibition in assay [1] is -7.05%; in assay [2], 5%; in assay [3], -10.5%; in assay [4] it was 0.3%; in assay [5] it was -1.45%; in assay [6], 0.9%.

Turning to `CCC[CH2][Sn]([CH2]CCC)([O]C(=O)c1cccc(F)c1F)[O][Sn]([CH2]CCC)([CH2]CCC)[O]C(=O)c1cccc(F)c1F`, the growth inhibition in assay [1] is 89.4% (active); in assay [2] it was 91.5% (active); in assay [3], 91.2% (active); in assay [4], 88.5% (active); in assay [5], 90% (active); in assay [6], 86% (active).

Consider `Cc1ccccc1NC(=O)Oc1ccc2c(C)cc(=O)oc2c1`, for which the growth inhibition in assay [1] is -3%; in assay [2] it was 12.2%; in assay [3], 14.4%; in assay [4], -17.2%; in assay [5] it was 14.3%; in assay [6], 24.9%.

Regarding `CN1C(=O)c2ccccc2CC12c1ccccc1C(=O)N2C` (stereo unspecified), the growth inhibition in assay [1] was 2.8%; in assay [2] it was -13.6%; in assay [3], 22.9%; in assay [4], -0.55%; in assay [5] it was 15.9%; in assay [6], 4.45%.

For the compound `Cc1cnc2cc(Cl)ccc2c1NCCN(CC(C)C)CC(C)C`, the growth inhibition in assay [1] is -11%; in assay [2], 0.7%; in assay [3], -10.6%; in assay [4], -22.5%; in assay [5], 0.05%; in assay [6], -30.8%.
